Screen size: about 360,000 compounds; about 1,700 (0.47%) were called active. The sample holds actives, similar compounds and a random draw of the others, so the mix is not that of the screen. Values without a mark were called inactive. Rule as the data show it: active = activation above about 15%; inactive = the rest.
Experiment: counter-screen for M1 agonists: effect in parental CHO-K1 cells (AID 602248);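 also: untransfected CHO-K1 host cells lacking M1 receptor as counterscreen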
Details: Fluo-8 calcium fluorescence, at 3 µM, hits give high values, scaled to maximal ATP response, vehicle zero

| Structure (SMILES) | activation |
| --- | --- |
| Nc1ccc2nc3c(=O)[nH]c(=S)[nH]c3nc2c1 | 21.2% (active) |
| C=CCn1c(SCC(N)=O)nnc1-c1cc2c(s1)CCC(CC)C2 (stereo not given) | 0.17% |
| Cc1ccc(CN(Cc2cccnc2)C(=S)Nc2cccc(Cl)c2C)cc1 | 0.06% |
| O=C(NCCCN1CCCC1=O)c1cccc(S(=O)(=O)NCc2ccccc2)c1 | 0.5% |
| COc1ccc(-c2ccc3c(c2)C2CC3CCN2CCC#N)cc1 (stereo not given) | 4.03% |
| CCCOc1ccc(N2CC(C(=O)Nc3ccccn3)CC2=O)cc1 (stereo not given) | -0.06% |
| COc1ccc([C@H]2C[C@@H](n3cc(COC(=O)c4ccccc4)nn3)[C@H](O)CN2C(=O)c2cccs2)cc1 | 4.74% |
| O=C(CC(=O)N/N=C\c1cccc(Cl)c1Cl)NCc1ccccc1 | 6.61% |
| O=C(Nc1ccccc1)c1ccc2nsnc2c1 | -0.09% |
| Cc1cc(=O)n2nc(N3CCCC(C(=O)NCc4ccc(Cl)cc4)C3)sc2n1 (stereo not given) | 0.13% |
| O=C(CCN1C(=O)c2ccccc2C1=O)NCCCn1ccnc1 | 0.76% |
| O=C(COC(=O)c1ccc(F)cc1)NCC1COc2ccccc2O1 (stereo not given) | 1.54% |
| CC(=O)N1CCCc2cc(S(=O)(=O)N3CCCC(C(=O)N4CCN(c5cccc(Cl)c5)CC4)C3)ccc21 (stereo not given) | 19.9% (active) |
| OCC1(Cc2ccccc2C(F)(F)F)CCN(Cc2ccncc2)CC1 | 1.74% |
| CC(=O)c1ccc(NC(=O)CSC(=S)N2CCCC2)cc1 | 1.41% |
| COc1cccc(CNCCc2c[nH]c3ccccc23)c1OCc1ccccc1F | 23.3% (active) |
| CCC(C(=O)Nc1ncccn1)(C(F)(F)F)C(F)(F)F | 0.01% |
| CC(C)CC(=O)NC(=S)Nc1ccc(F)cc1F | 1.3% |
| Cc1cc(F)ccc1S(=O)(=O)Nc1ncnc2scc(-c3ccc(F)cc3)c12 | 0.74% |
| Cn1nnc(NC(=S)NC(=O)c2ccccc2)n1 | 0.43% |

| Structure (SMILES) | activation |
| --- | --- |
| CCSC1=NCCN1S(=O)(=O)c1ccc(F)cc1 | 0.73% |
| O=C(NCc1ccccc1)C1CCCN(c2nc3ccsc3c(=O)s2)C1 (stereo not given) | 18.9% (active) |
| CCOc1ccc(CC(=O)NC2CCN(Cc3ccccc3)CC2)cc1 | 0.21% |
| CC1CCC(NC(=O)CN(C)S(=O)(=O)c2ccc3c(c2)c(=O)n(C)c(=O)n3C)CC1 (stereo not given) | 15.6% (active) |
| CN(NC(=O)C1CC(=O)N(c2ccccc2)C1)C1=NS(=O)(=O)c2ccccc21 (stereo not given) | -0.27% |
| N#CC1(Nc2ccc3c4c(cccc24)CC3)CCCCC1 | 41% (active) |
| CCOC(=O)c1c(C)oc(C)c(C(=O)OCC)c1=O | 0.16% |
| COc1ccc(/C(N)=N/OC(=O)CCCc2ccccc2)cc1 | -0.55% |
| O=C(CSc1nnc(CN2CCCC2)n1-c1ccc(F)cc1)c1ccc2c(c1)OCO2 | 1.52% |
| COc1cncc(-c2cnc3sc(NCCc4ccccn4)nn23)c1 | 0.67% |
| COc1cc(OC)c(N2CC(C(=O)Nc3cc(Cl)ccc3N3CCOCC3)CC2=O)cc1Cl (stereo not given) | 4.62% |
| N#Cc1c(-c2ccccc2)c(-c2ccccc2)n[nH]c1=O | -0.04% |
| CCCc1ccc(C(=O)COC(=O)CN2C(=O)NC3(CCCCC3C)C2=O)cc1 (stereo not given) | 5.23% |
| O=C(NNC(=O)c1csc(-c2cccnc2)n1)Nc1ccc(Cl)cc1 | 0.53% |
| Cc1ccc(Oc2cc(NC(=O)CCCn3nc(C)c([N+](=O)[O-])c3C)cc([N+](=O)[O-])c2)cc1 | 0.22% |
| CCC1(C)Cc2c(sc3nc(SC)[nH]c(=O)c23)CO1 (stereo not given) | 18.7% (active) |
| CC1CCC2(CC1)NC(=O)N(CC(=O)c1ccc3c(c1)OCO3)C2=O (stereo not given) | 1.72% |
| Cc1cccc(C(=O)OCC(=O)Nc2sccc2C(N)=O)c1C | -0.07% |
| Cc1cccc(C)c1NC(=S)N(Cc1cccnc1)Cc1ccccc1Cl | 19.6% (active) |
| COc1ccc(-c2[nH]ncc2CN(C)Cc2c(C)n[nH]c2C)c(OC)c1 | 1.07% |

| Structure (SMILES) | activation |
| --- | --- |
| O=C(O)c1ccc(S(=O)(=O)N2CCOCC2)o1 | -0.58% |
| Cc1ccc(S(=O)(=O)N(C)CC(=O)NCC(c2ccc(F)cc2)N2CCOCC2)cc1 (stereo not given) | 0.75% |
| COc1ccc(C(=O)OCC(=O)c2ccc(C)c(S(=O)(=O)N3CCOCC3)c2)cc1OC | 15.7% (active) |
| COc1ccc2c(c1)[C@H]1[C@H](CO2)[C@H](c2ccccc2)[C@]2(C)C(=O)Nc3cc(F)c(F)cc3C(=O)N12 | 0.27% |
| COc1ccc(Nc2ncnc3sc(-c4ccccc4)cc23)c(OC)c1 | 17.4% (active) |
| O=C(Nc1cccc(Cl)c1)Nc1ccccc1NS(=O)(=O)c1cccs1 | 15.3% (active) |
| COc1ccc(Br)cc1CN(C)CC(=O)Nc1cc([N+](=O)[O-])ccc1OC | 0.64% |
| COc1cccc(N2CCN(C(=O)C3CCCN(S(=O)(=O)c4cnc[nH]4)C3)CC2)c1 (stereo not given) | 0.46% |
| O=C(CC(NC(=O)c1ccccc1)c1ccccc1)Nc1ccc(F)c(F)c1 (stereo not given) | 8.06% |
| CCOc1ccc(NS(=O)(=O)c2ccc(C(=O)NC3CCN(Cc4ccccc4)CC3)cc2)cc1 | 15.3% (active) |
| CC(OC(=O)CN1C(=O)C2CCCCC2C1=O)C(=O)Nc1ncc(Cl)cc1Cl (stereo not given) | 0.87% |
| Cc1ccc(S(=O)(=O)N(C)C)cc1NC(=O)COC(=O)C1COc2ccccc2O1 (stereo not given) | 1.48% |
| CC(C)(C)S(=O)(=O)N1Cc2cc(CO)cc(CCO)c2[C@H]1CCO | 0.36% |
| CCCCNC(=O)c1nc(C2CCN(S(=O)(=O)c3ccc(F)c(F)c3)CC2)oc1-c1cccc(C(F)(F)F)c1 | 2.76% |
| CCCc1ccc(OCC(=O)NNC(=S)NC(=O)c2ccco2)cc1 | 7.19% |
| COC(=O)[C@@H]1C[C@@]2(O)[C@H](O)[C@H](O)[C@H](O)C[C@H]2N1Cc1ccc(C)s1 | 0.11% |
| COCc1cc(C)nc2sc3c(=O)n(-c4cccc5ccccc45)nnc3c12 | 0.44% |
| CNC[C@H]1OCc2cnnn2CCCC(=O)N([C@H](C)CO)C[C@@H]1C | 0.47% |
| CCCCc1ccc(S(N)(=O)=O)cc1 | 1.03% |
| Cc1ccc(S(=O)(=O)N(C)CC(=O)NCCc2c[nH]c3ccccc23)cc1 | 6.95% |

Reference: PubChem BioAssay AID602248 (The Scripps Research Institute Molecular Screening Center, 2012)
